We go through 20 compounds from PubChem BioAssay (NCATS).

In test [1] the target is Rap guanine nucleotide exchange factor 3 (Homo sapiens) (UniProt O95398). In words: Confirmatory qHTS for antagonist of cAMP-regulated guanine nucleotide exchange factor 3 (EPAC1) (AID 1645880). Also: nearly all actives have a fitted effect of over 55% in size. Also: potency is read from the fitted curve at half-maximal effect. The method in brief: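 Released BODIPY-GDP fluoresces less than Rap1-bound BODIPY-GDP; the signal is followed at 480/540 nm at 5-min intervals over 30 min, after 5 min at room temperature. Reactions contain 100 nM EPAC1, 250 nM RAP1B-BODIPY-GDP and 50 uM GDP; results are normalized to ATA and DMSO.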
Chain of Rap guanine nucleotide exchange factor 3 (Homo sapiens) (O95398 whole entry, looked up): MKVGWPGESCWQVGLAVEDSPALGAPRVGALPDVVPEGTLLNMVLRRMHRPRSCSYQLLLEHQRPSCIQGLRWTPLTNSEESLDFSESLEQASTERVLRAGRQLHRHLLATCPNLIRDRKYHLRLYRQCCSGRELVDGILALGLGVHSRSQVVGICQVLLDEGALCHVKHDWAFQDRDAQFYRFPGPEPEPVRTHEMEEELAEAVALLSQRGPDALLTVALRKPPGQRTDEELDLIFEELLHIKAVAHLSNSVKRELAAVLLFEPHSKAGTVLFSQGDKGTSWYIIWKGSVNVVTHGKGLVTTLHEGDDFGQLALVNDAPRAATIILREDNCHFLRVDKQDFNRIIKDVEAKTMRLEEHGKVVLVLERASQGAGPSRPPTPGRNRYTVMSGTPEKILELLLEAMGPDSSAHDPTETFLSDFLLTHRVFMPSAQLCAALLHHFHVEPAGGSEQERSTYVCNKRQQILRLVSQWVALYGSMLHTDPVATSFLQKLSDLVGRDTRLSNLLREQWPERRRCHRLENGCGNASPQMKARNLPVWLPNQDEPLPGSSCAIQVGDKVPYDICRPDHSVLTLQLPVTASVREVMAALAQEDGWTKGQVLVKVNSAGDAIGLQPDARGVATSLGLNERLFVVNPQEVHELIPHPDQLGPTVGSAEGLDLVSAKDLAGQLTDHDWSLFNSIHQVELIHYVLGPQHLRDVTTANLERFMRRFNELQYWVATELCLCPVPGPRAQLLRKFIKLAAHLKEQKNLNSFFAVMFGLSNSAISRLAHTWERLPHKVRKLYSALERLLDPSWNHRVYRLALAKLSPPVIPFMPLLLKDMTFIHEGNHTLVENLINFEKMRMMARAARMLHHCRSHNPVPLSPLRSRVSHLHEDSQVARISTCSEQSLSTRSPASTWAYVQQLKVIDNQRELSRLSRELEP
A general note: qHTS replaces the single test concentration by a dilution series.

Test [2] shares this target. In words: Confirmatory qHTS for agonist of cAMP-regulated guanine nucleotide exchange factor 3 (EPAC1) (AID 1645881).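 Also: EPAC1 catalysed release of BODIPY-GDP from Rap1B seen as fluorescence loss; 100% = effect of cAMP agonist control; nearly all actives have a fitted effect of over 75% in size.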
In test [3] the target is Rap guanine nucleotide exchange factor 4 (Homo sapiens) (UniProt Q8WZA2). The test is described as follows: Confirmatory qHTS for agonist of cAMP-regulated guanine nucleotide exchange factor 4 (EPAC2) (AID 1645884).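 Also: nucleotide exchange releases bodipy-GDP from Rap1 and this lowers its fluorescence; % is scaled to controls: 0 for no effect and ±100 for the full control effect; nearly all actives have a fitted effect of over 65% in size.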
Chain of Rap guanine nucleotide exchange factor 4 (Homo sapiens) (Q8WZA2 whole entry, looked up): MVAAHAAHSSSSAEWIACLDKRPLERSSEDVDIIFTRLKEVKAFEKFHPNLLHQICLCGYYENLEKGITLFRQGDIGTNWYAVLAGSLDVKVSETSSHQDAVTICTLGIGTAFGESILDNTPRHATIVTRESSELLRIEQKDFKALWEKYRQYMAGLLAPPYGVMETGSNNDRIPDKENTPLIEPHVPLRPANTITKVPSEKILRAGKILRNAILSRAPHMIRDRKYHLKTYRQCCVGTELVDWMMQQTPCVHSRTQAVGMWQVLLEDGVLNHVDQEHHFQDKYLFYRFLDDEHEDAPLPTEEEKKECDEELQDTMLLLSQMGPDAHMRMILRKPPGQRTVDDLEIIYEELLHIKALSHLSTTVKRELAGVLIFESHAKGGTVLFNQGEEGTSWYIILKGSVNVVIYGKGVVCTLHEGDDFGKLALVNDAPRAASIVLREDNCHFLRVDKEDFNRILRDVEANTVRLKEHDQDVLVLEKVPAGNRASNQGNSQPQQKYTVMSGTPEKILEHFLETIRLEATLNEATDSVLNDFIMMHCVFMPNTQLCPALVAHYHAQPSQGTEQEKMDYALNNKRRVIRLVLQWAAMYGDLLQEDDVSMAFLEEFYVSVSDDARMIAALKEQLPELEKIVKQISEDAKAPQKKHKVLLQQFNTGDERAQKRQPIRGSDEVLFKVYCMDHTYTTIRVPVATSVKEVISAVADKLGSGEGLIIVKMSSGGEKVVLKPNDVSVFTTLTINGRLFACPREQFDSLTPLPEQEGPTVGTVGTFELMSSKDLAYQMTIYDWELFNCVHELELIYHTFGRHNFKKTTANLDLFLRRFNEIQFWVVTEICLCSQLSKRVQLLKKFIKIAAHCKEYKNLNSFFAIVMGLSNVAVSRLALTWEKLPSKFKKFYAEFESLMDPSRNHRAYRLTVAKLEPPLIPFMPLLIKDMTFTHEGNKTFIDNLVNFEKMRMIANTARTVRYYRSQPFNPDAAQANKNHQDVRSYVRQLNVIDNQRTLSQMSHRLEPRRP
Test [4] has the same target. The test is described as follows: Confirmatory qHTS for antagonist of cAMP-regulated guanine nucleotide exchange factor 4 (EPAC2) (AID 1645885). Also: nearly all actives have a fitted effect of over 25% in size. Also: potency is read from the fitted curve at half-maximal effect. As to activity change, negative = inhibition: % is scaled to controls: 0 for no effect and ±100 for the full control effect.
Test [5] addresses Rap guanine nucleotide exchange factor 3 (Homo sapiens) (UniProt O95398). In words: Counterscreen qHTS for antagonist of cAMP-regulated guanine nucleotide exchange factor 3 (EPAC1) (AID 1645888). Also: % of control where 0% means no effect. The method in brief: (§1)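 Rap1B-BODIPY-GDP 250 nM + GDP 50 uM; cpds 7-pt, final 9.74 nM–152 uM (activator mode) or from 7.32 nM upwards (inhibitor mode); RT; FI 480/540 nm at 5 and 30 min, then ± cAMP, reread.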

For test [6] the target is unchanged. In words: Counterscreen qHTS for agonist of cAMP-regulated guanine nucleotide exchange factor 3 (EPAC1) (AID 1645889). Also: % of control where 0% means no effect; nearly all actives have a fitted effect of over 40% in size. In short, it runs like this: as §1
For orientation: Counterscreens check selectivity or assay interference.

Each structure is given as a SMILES string. Values joined by “and” are separate entries in the source; they are usually repeats but may differ in a detail not shown here. Equal values may be shown once. Inconclusive results are not listed. A structure can be active in one record and inactive in another. Active and inactive are the calls of the source. Calls follow the shape of the dose curve; as a rule, active = well fitted curve in the direction sought with a large enough effect; inconclusive = small, poorly fitted or top-dose-only effect, or another doubt; inactive = no such curve, though single readings can be large; an effect the other way counts as inactive or inconclusive.

Take `CCc1nc2c(OCCOc3ccc(F)cc3)cccn2c1N(C)C(=O)c1ccc(OC)cc1`: the Potency result in test [1], in test [2] and in test [4] was “inactive” in each case. The activation in test [3] was 3.55% [at 17.1 µM, percent relative to cAMP agonist control] (inactive); in test [6] it was 11.5% [at 30.8 µM] (inactive). In addition, the activity change, negative = inhibition in test [5] is -15.6% [at 30.8 µM] (inactive).
For the compound `Oc1ccc(/C=N/Nc2ncnc3c2ncn3Cc2ccccc2)cc1O`, the Potency in test [1] was 3.55 µM (active). Further, the Potency result in test [2] and in test [4] was “inactive” each time. Moreover, the activation in test [3] is 4.96% [at 17.1 µM, percent relative to cAMP agonist control] (inactive); in test [6] it was 1.06% [at 30.8 µM] (inactive). In test [5], the activity change, negative = inhibition was -13.7% [at 30.8 µM] (inactive).
As for `Cc1ccn2cc(CNC(=O)c3cccs3)nc2c1`, the Potency result in test [1], in test [2], in test [3], in test [4], in test [5] and in test [6] was “inactive” each time.
Take `CC1(C(=O)NS(=O)(=O)c2ccc(Cl)s2)CCN1C(=O)c1ccc(C2CCCCC2)cc1` (stereo not given): the Potency in test [1] is 79.4 µM (active). Moreover, the Potency entry in test [2] and in test [4] was “inactive” in each case. The activation in test [3] is 6.57% [at 17.1 µM, percent relative to cAMP agonist control] (inactive); in test [6], -4.08% [at 30.8 µM] (inactive). For the same compound, the activity change, negative = inhibition in test [5] is -3.31% [at 30.8 µM] (inactive).
As to `CCCCC(Sc1nc2cc3c(cc2c(=O)n1CCCC(=O)NCc1ccc2c(c1)OCO2)OCO3)C(=O)OCC` (stereo not given), the Potency entry in test [1], in test [2], in test [3], in test [5] and in test [6] was “inactive” each time. Moreover, in test [4], the outcome was “inactive [at 12.7 µM]”.
`COc1ccc(C2c3c(-c4ccccc4O)n[nH]c3C(=O)N2Cc2ccco2)cc1` (stereo not given): the Potency result in test [1], in test [2], in test [3], in test [5] and in test [6] was “inactive” throughout. In addition, the Potency result in test [4] was “inactive and 37.9 µM (active)”.
With `CC(OC(=O)CNC(=O)COc1ccccc1)C(=O)N(C)Cc1ccccc1` (stereo not given), the Potency result in test [1], in test [2] and in test [4] was “inactive” throughout. Besides, the activation in test [3] is 1.04% [at 17.1 µM, percent relative to cAMP agonist control] (inactive); in test [6], -1.24% [at 30.8 µM] (inactive). In test [5], the activity change, negative = inhibition is -17.7% [at 30.8 µM] (inactive).
Turning to `O=C(NCCC(=O)N(CCc1ccccc1)Cc1ccccc1)c1ccccc1Cl`, the Potency result in test [1], in test [2] and in test [4] was “inactive” each time. Further, the activation in test [3] was 0.223% [at 17.1 µM, percent relative to cAMP agonist control] (inactive); in test [6], 7.42% [at 30.8 µM] (inactive). Also, the activity change, negative = inhibition in test [5] was -6.01% [at 30.8 µM] (inactive).
Consider `COc1cc(/C=C2\SC(=S)N(NS(=O)(=O)c3ccccc3)C2=O)ccc1O`, for which the Potency result in test [1], in test [2], in test [3], in test [4], in test [5] and in test [6] was “inactive” throughout.
Take `Cn1c(=O)c2nc(SCC(=O)Nc3ccc(Cl)c(Cl)c3)n(C)c2n(C)c1=O`: the Potency result in test [1], in test [2], in test [3], in test [5] and in test [6] was “inactive” in each case. Besides, the outcome in test [4] was “inactive [at 12.7 µM]”.
Consider `CCC/C(=C1/c2ccccc2C(=O)N1c1ccccc1)c1cnc(OC)nc1`, for which the Potency result in test [1], in test [2], in test [3], in test [5] and in test [6] was “inactive” in each case. Besides, the Potency in test [4] is 37.9 µM (active).
Regarding `COc1ccc(OC)c(/C=C2\SC(=S)N(NS(=O)(=O)c3ccccc3)C2=O)c1`, the values for the Potency in test [1] and in test [4] were 23.9 µM (active) and 33.8 µM (active), respectively. Besides, the Potency entry in test [2], in test [3], in test [5] and in test [6] was “inactive” each time.
In the case of `O=C1CC(Cc2ccccc2)C(=O)N1CCc1ccc2c(c1)OCO2` (stereo not given), the Potency result in test [1], in test [2] and in test [4] was “inactive” throughout. Further, the activation was 2.14% [at 17.1 µM, percent relative to cAMP agonist control] (inactive) in test [3] and 1.4% [at 30.8 µM] (inactive) in test [6]. In addition, the activity change, negative = inhibition in test [5] was -4.71% [at 30.8 µM] (inactive).
`CCCCN1C(=O)C(O)(c2c[nH]c3ccccc23)c2cc(Br)ccc21` (stereo not given): the Potency result in test [1], in test [2], in test [3], in test [4], in test [5] and in test [6] was “inactive” each time.
`COc1ccc(N2CCN(C(=O)CSc3ncn[nH]3)CC2)cc1`: the Potency entry in test [1], in test [2], in test [3], in test [4], in test [5] and in test [6] was “inactive” in each case.
In the case of `CC(Sc1ccccc1)C(=O)NNC(=O)c1csc(N2CCOCC2)n1` (stereo not given), the Potency entry in test [1], in test [2] and in test [4] was “inactive” throughout. Besides, the activation in test [3] is 4.98% [at 17.1 µM, percent relative to cAMP agonist control] (inactive); in test [6], 28.3% [at 30.8 µM] (inactive). Further, the activity change, negative = inhibition in test [5] was 1.84% [at 30.8 µM] (inactive).
Regarding `COc1cc2c(cc1OC)-c1cc(NC3CCCCC3)nc(=O)n1CC2`, the Potency entry in test [1], in test [2] and in test [4] was “inactive” each time. Also, the activation in test [3] was -2.19% [at 17.1 µM, percent relative to cAMP agonist control] (inactive); in test [6] it was 2.97% [at 30.8 µM] (inactive). In test [5], the activity change, negative = inhibition is 14.4% [at 30.8 µM] (inactive).
For `CC(/C=C1\SC(=S)N(C(C(=O)O)C(C)C)C1=O)=C\c1ccccc1` (stereo not given), the Potency in test [1] is 47.8 µM (active). In addition, the Potency entry in test [2], in test [3], in test [4], in test [5] and in test [6] was “inactive” each time.
`O=c1[nH]c2cc3c(cc2cc1CN(Cc1ccccc1)Cc1nnnn1Cc1ccco1)OCCO3`: in test [1], the Potency was 42.6 µM (active). The Potency result in test [2], in test [3], in test [4], in test [5] and in test [6] was “inactive” each time.
On to `O=c1ccc(-c2ccccc2)nn1Cc1c(F)cccc1Cl`, for which the Potency entry in test [1], in test [2], in test [3], in test [4], in test [5] and in test [6] was “inactive” in each case.
